Measurements: PubChem BioAssay AID1347120 (National Center for Advancing Translational Sciences (NCATS), 2019)
Screen size: about 390,000 compounds; about 930 (0.24%) were called active. Another 5% or so got no clear call; they are omitted. The full list was thinned out, with actives kept by preference. Values without a mark were called inactive. The call rests on the fitted dose curve; in most records, active means well fitted activation curve with a large enough effect; inconclusive means small, poorly fitted or top-dose-only effect; inactive means no such curve, though single readings can be large or run the other way.

experiment: qHTS for Suppressors of FUS Proteinopathy: Primary screen using FUS-linked yeast assay; further: nearly all actives have a fitted effect of over 55% in size;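 on growth rescue (activation): plate controls were DMSO vehicle for no effect and reference control for full effect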; settings: S. cerevisiae FUS-expressing, OD600, 24 h; Potency: growth rescue; series mostly up to 76.6 µM; growth rescue (activation): at the top concentration
From the text: Several widespread neurodegenerative diseases, including Alzheimer disease, Huntington disease, Frontotemporal Lobar Degeneration (FTLD) and Amyotrophic Lateral Sclerosis (ALS), share a common pathological feature, namely accumulation of specific protein aggregates in diseased tissue. These diseases which is associated with protein misfolding (proteinopathies) have become increasingly problematic as the population ages and life expectancies are extended. Most proteinopathies are currently incurable, a situation confounded by the fact that the basis of neurodegeneration is generally poorly understood. There exists urgent and significant need to find therapeutics that can inhibit the toxicity associated with protein aggregation. A novel approach to understand the underlying mechanisms of neurodegenerative diseases has recently emerged in which the disease conditions are modeled in the yeast (Saccharomyces cerevisiae), a tractable eukaryotic organism with conserved protein quality control mechanisms. Yeast offers quick and reliable genetic manipulations and can be easily tailored to high-throughput screening (HTS).
For this project, a yeast model of the FUS proteinopathies (a spectrum of neurodegenerative diseases that include ALS and a subtype of FTLD) was generated and employed. The cytoplasmic accumulation of the DNA/RNA-binding protein FUS (also known as TLS) is causative to both familial and sporadic forms of ALS and FTLD. This yeast model recapitulates neuronal pathology by showing severe cytotoxicity associated with cytoplasmic accumulation of FUS aggregates and a specific interaction between FUS and TDP-43, another ALS-associated protein. […] Specifically, the cellular accumulation of misfolded FUS that disrupts RNA homeostasis in both yeast and higher eukaryotes. This model was validated to be suitable for quantitative HTS (qHTS) use for finding genetic or chemical factors that restore growth. […] Identified compounds that inhibits FUS-yeast toxicity is flagged, re-acquired, and validated for further investigation and optimization.
NIH Chemical Genomics Center [NCGC]
NIH Molecular Libraries Probe Production Centers Network [MLPCN]
Assay Submitter (PI): Frank Shewmaker PhD, Uniformed Services University of the Health Sciences
Compound CP55940 was used as the positive control. Column 1 was treated with CP55940 titration from 92uM (final concentration, 1:2 dilution), while Column 2 was treated with top dose 92uM. Columns 3 and 4 were treated with DMSO only as negative control to assess background and noise signal.
Four hundred fifty microliter of cultured yeast (in 20mL rich medium) provided by Dr. Shewmaker lab was incubated at 30C at 99% humidity for 3hr. The culture was then spun down at 4000rpm for 5min and the cell pellet was resuspended in 2mL of Sdmin Media + ALU(330) + 2.5% Raffinose. One hundred microliter of the suspension was added to 900uL of water and OD of the solution was obtained. Twenty mL of responding medium (provided by Shewmaker lab) + 2.5% raffinose was added to ensure cell density of 0.1; the solution was incubated overnight. Working cell solution (FUS-yeast in Sdmi + Sdmi + 1X ALU + 2% galactose media) was prepared (final OD at 0.005) and 3uL was dispensed in a 1536-well Aurora high based clear bottom assay plates. Controls and library compounds (at various final concentrations from 40uM to 0.32uM) were added using a 1536-well pin array using the Kalypsys pin-tool. The plates were then incubated for 24hrs in a cell-culture incubator (30C; 99% humidity). Absorbance at 600nm was then read using the PerkinElmer ViewLux plate reader.
Potency means the concentration at half of the fitted maximal effect.

Compound | growth rescue (activation) [%] | Potency
CC(C)Cn1c(CN(Cc2ccccc2)Cc2ccccc2)nc2c1c(=O)n(C)c(=O)n2C | – | 31.6 µM (active)
O=C1CCC/C=C\C[C@@H](CC(=O)N(CCO)Cc2ccccc2)C(=O)NCCO1 | -10.1 | –
O=C(C[C@H]1C/C=C\C[C@@H](NC(=O)OCC2c3ccccc3-c3ccccc32)C(=O)O[C@@H](c2ccccc2)CNC1=O)N[C@H](CO)Cc1ccccc1 | – | 35.5 µM (active)
Cc1ccc(Cl)cc1N(C)C(=O)Cn1nc(Cc2cccnc2)c2ccccc2c1=O | 14.5 | –
CCCCCN(C(=O)CCC(=O)OCC(=O)NCc1ccc(OC)cc1)c1c(N)n(CCCC)c(=O)[nH]c1=O | 40.8 | –
Cc1ccc(-c2cn3c(n2)sc2cc(C(=O)NCCCc4ccccc4)ccc23)cc1 | -10.9 | –
CC1CCC(N2CC(=O)N(CCC3=CCCCC3)C(c3ccc(F)cc3)C2=O)CC1 (stereo unspecified) | 20.9 | –
CC(=O)N1CCCc2cc(S(=O)(=O)N3CCC(C(=O)NCc4ccc(F)cc4)CC3)ccc21 | 2.3 | –
CC1Cc2cc(S(=O)(=O)CCC(=O)Nc3ccc(F)c(Cl)c3)ccc2N1C(=O)C1CC1 (stereo unspecified) | -4.02 | –
Cc1oc2ccc(O)c(CN3CCC(C)CC3)c2c1C(=O)Nc1ccccc1 | 0.0169 | –
Cc1c(Cl)cccc1NC(=O)Cn1cc(C(=O)c2cccs2)c2ccccc21 | -1.82 | –
CCOc1ccc(C2CC(=O)c3c([nH]c(C(=O)OCc4ccccc4)c3C)C2)cc1 (stereo unspecified) | 1.74 | –
CCCCOc1ccc(C(=O)N2CC(=O)Nc3ccc(Br)cc3C2c2ccc(F)cc2)cc1 (stereo unspecified) | 41.7 | –
Cc1cccc(NC(=O)CSc2nnc(CNC(=O)c3cccc(C)c3)n2-c2ccccc2)c1 | – | inactive
CN(C(=O)c1ccc2c(c1)N(Cc1cccc(Cl)c1)C(=O)c1ccccc1S2=O)C1CCCCC1 (stereo unspecified) | 33.1 | –
Cc1cc(N2C(=O)C(=O)/C(=C(/O)c3ccc(Cl)cc3)C2c2cccc(Br)c2)no1 (stereo unspecified) | 18.5 | –
Cc1ccc(C)c(Cn2c(CCCNC(=O)C3CCCCC3)nc3ccccc32)c1 | -6.7 | –
CC(C)CCn1c(CN(C)Cc2ccccc2)nc2c1c(=O)n(C)c(=O)n2C | -1.47 | –
O=C(CSc1nccn1Cc1ccc(Cl)cc1)NCc1ccccc1 | 17.8 | –
Cc1cc(N2C(=O)C(=O)/C(=C(/O)c3ccccc3)C2c2cccc(Br)c2)no1 (stereo unspecified) | 30.8 | –
O=C(CSc1nc2nccnc2c(=O)n1CCc1c[nH]c2ccccc12)Nc1ccccc1F | -9.63 | –

Compound | growth rescue (activation) [%] | Potency
CCN(CC)c1nn2c(=O)c(C(=O)NCCc3ccccc3)cnc2s1 | 17.5 | –
Cc1ccc2nc(N3CCN(c4cccc(Cl)c4)CC3)c3nnnn3c2c1 | -4.98 | –
COc1ccc2c(c1)Cc1sc(NC(=O)c3ccccc3Br)nc1-2 | – | 28.2 µM (active)
CCN(CCCNC(=O)c1cc(Nc2ccc(OC)cc2)nc2ccccc12)c1cccc(C)c1 | 2.94 | –
CCOc1cccc2sc(N3CCN(C(=O)C4CC4)CC3)nc12 | 4.39 | –
CCc1ccccc1NC(=O)N1CCN(C(=O)c2nsc3ccccc23)CC1 | 19.2 | –
O=C(Nc1cc(C(F)(F)F)ccc1Cl)c1cc2nc(-c3ccc4c(c3)OCO4)cc(C(F)(F)F)n2n1 | 10.3 | –
COc1ccc(-c2onc(C)c2C)cc1S(=O)(=O)NCCc1ccccc1 | 10.1 | –
CC(=O)Nc1ccc(NC(=O)CCCc2nc(-c3ccc(C(C)(C)C)cc3)no2)cc1 | 1.65 | –
CSc1ncc(Cl)c(C(=O)Nc2ccc(S(=O)(=O)N3CCCC(C)C3)cc2)n1 (stereo unspecified) | 2.88 | –
Fc1ccc(Nc2nc(SCc3ccccc3Cl)nc3ccccc23)cc1 | -4.05 | –
Fc1ccc(-c2nc(Nc3cccc(Cl)c3)nc3c2COc2ccccc2-3)cc1 | -6.76 | –
Cc1nc(SCCOc2ccc(Cl)cc2)[nH]c(=O)c1Cc1ccccc1 | -21 | –
CCCCc1nn2c(=O)cc(COC(=O)c3ccc(NC(=O)c4ccccc4C)cc3)nc2s1 | 7.51 | –
COC(=O)Cc1csc(/N=C/c2c(O)n(-c3cccc(C(F)(F)F)c3)c(=O)c3ccccc23)n1 | -14.2 | –
CCOC(=O)C1=C(C)Nc2sc(C(=O)c3ccc(Br)cc3)c(N)c2C1c1ccc(C(=O)OC)cc1 (stereo unspecified) | – | 31.6 µM (active)
CCOc1cccc(NC(=O)CSc2ncc(-c3ccc(Cl)cc3)[nH]2)c1 | 17.4 | –
CCN(C(=O)CSc1nnc(C)n2c1cc1occc12)c1ccccc1 | 22.4 | –
CCC(=O)N1CCc2cc(Br)cc(S(=O)(=O)CCC(=O)N3CCN(c4ccc(F)cc4)CC3)c21 | 1.9 | –
Cn1c(=O)c(=O)n(C)c2cc(NC(=O)c3ccccc3Br)ccc21 | -10.8 | –
COc1ccc(OC)c(-c2csc(-c3c(N)c(C(=O)c4ccccc4)n4ccccc34)n2)c1 | 14.2 | –

Compound | growth rescue (activation) [%] | Potency
Cc1ccc(Nc2ccc3cc(S(=O)(=O)N4CCCCC4)ccc3n2)cc1F | -5.75 | –
C#CCOCCOCCOCCNc1nc(N2CCN(C(=O)C([C@@H](C)CC)n3cc(C(N)COC(=O)C(F)(F)F)nn3)CC2)nc(N2CCN(C(=O)[C@H](CCCCN)n3cc(C(N)CC(C)C)nn3)CC2)n1 (stereo partly specified) | 29.1 | –
Cc1ccc(-c2csc(C(C#N)=C(O)CN3CCN(C(=O)c4ccco4)CC3)n2)cc1 | – | 28.2 µM (active)
CCN(CC)C(=O)CSc1nc2cc3c(cc2c(=O)n1CCCC(=O)NCc1ccc2c(c1)OCO2)OCO3 | 42.4 | –
O=C(CN1CCOCC1)Nc1ccccc1 | – | 25.1 µM (active)
Cc1nn(C(C)C(=O)Nc2ccc(C(C)C)cc2)c(=O)c2c1sc1ccccc12 (stereo unspecified) | -11.1 | –
CCO/C=C1\C(=O)N(c2ccc(OCC)cc2)C(=O)c2ccccc21 | -7.53 | –
CCOC(=O)N1CCC(NC(=O)c2cnn(-c3cccc(C)c3)c2C2CCN(C(=O)OC(C)(C)C)CC2)CC1 | 18.5 | –
COc1cccc(OCCn2c(-c3ccc(Br)cc3)nc3ccccc3c2=O)c1 | -5.51 | –
CCN(CC)C(=O)CSc1nc2ccsc2c(=O)n1Cc1ccccc1Cl | 14 | –
Cc1ccc(N2C(=O)C3N=NN(CC(=O)N4N=C(c5cccc6ccccc56)CC4c4ccccc4)C3C2=O)cc1 (stereo unspecified) | – | 14.1 µM (active)
CC1CCc2sc(C(=O)N/N=C/C3CCCCC3)cc2C1 (stereo unspecified) | 27.8 | –
Cc1ccc(Cc2cnc(N)s2)o1 | – | 11.2 µM (active)
Cc1c(C(=O)N2CCCC2)oc2c1-c1nn(CC(=O)NCc3ccc(OC(C)C)cc3)cc1CC2 | 31.1 | –
CCCCOc1ccc(CN2C(=O)C(=O)c3cc(Br)cc(C)c32)cc1OC | 2.56 | –
Cc1ccc(CNC(=O)CCc2c(C)nc3c(c(C)nn3-c3ccccc3)c2C)cc1 | -8.63 | –
COc1ccc(CC(=O)NCCc2sc3nc(-c4ccc(OC)cc4)nn3c2C)cc1 | -0.404 | –
COCCNC(=O)c1cc(-c2cccc(Cl)c2)on1 | -21.7 | –
Cc1cc(NC(=O)C2CCC(CNS(=O)(=O)c3ccc(Br)s3)CC2)ccc1Br (stereo unspecified) | -10.7 | –
CCN(CC(=O)NC(=O)NCc1ccccc1)Cc1nc2ccccc2c(=O)[nH]1 | 6.69 | –
C#CCOCCOCCOCCNc1nc(N2CCOCC2)nc(N2CCN(C(=O)[C@H](Cc3ccc(O)cc3)n3cc(CCO)nn3)CC2)n1 | -3.33 | –

Compound | growth rescue (activation) [%] | Potency
COc1cc(NC(=O)C2=CC(c3ccc(C)cc3)=NS(=O)(=O)N2C)cc(OC)c1OC | -8.13 | –
COc1cc(OC)c(NC(=O)c2cc(S(=O)(=O)N3CCCC3)cn2C)cc1Cl | -16.3 | –
CCc1ccc(CN(Cc2ccco2)C(=O)COc2ccc(Cl)c(C)c2)cc1 | 30.5 | –
Cc1ccc2[nH]c(=O)c(CN(CCCN(C)C)C(=O)Nc3cccc(Cl)c3)cc2c1 | 19.3 | –
O=C(CSc1nccn1-c1ccc(F)cc1)Nc1cccc2ccccc12 | 12.2 | –
Cc1ccc(-n2ncc(C(=O)N(C)Cc3ccccc3)c2-n2cccc2)cc1 | 37.3 | –
C#CCOCCOCCOCCNc1nc(N2CCN(C(=O)C([C@@H](C)O)n3cc([C@@H](N)CCCCN)nn3)CC2)nc(N2CCN(C(=O)[C@H](CCCCN)n3cc(CN)nn3)CC2)n1 (stereo partly specified) | 1.02 | –
CCC1CCCCN1Cc1c(O)ccc2c(=O)c(Oc3ccccc3Cl)c(C(F)(F)F)oc12 (stereo unspecified) | 41.8 | –
Cc1ccc(Nc2cc(=O)n(C3CCCCC3)c(=O)[nH]2)cc1C | 2.44 | –
CCN(CC)c1ccc(NC(=O)CN2C(=O)c3cccnc3Oc3ccc(Cl)cc32)c(C)c1 | 5.5 | –
CSc1ccccc1NC(=O)CCS(=O)(=O)c1nc(-c2cccs2)cc(C(F)(F)F)n1 | -9.46 | –
CCCN1CCN(CCCNC(=O)c2cnn(-c3ccc(C)cc3)c2-n2cccc2)CC1 | 6.69 | –
Cc1nnc(N2CCC(C(=O)Nc3ccc(F)cc3)CC2)c2nn(-c3ccc(Cl)cc3)c(C)c12 | 9.53 | –
O=C(Nc1ccccc1F)C(c1ccccc1)N1Cc2ccccc2C1=O (stereo unspecified) | 4.93 | –
COc1cccc(CNC(=O)CSc2c3c(nc4cc(Cl)ccc24)CCCC3)c1 | -8.26 | –
O=C(c1ccc(C(F)(F)F)cc1)N1CCC(c2nc(-c3ccc(S(=O)(=O)N4CCCC4)cc3)no2)CC1 | 6.21 | –
CCCNC(=O)C1CCN(c2nc3ccc(C)cc3[nH]2)CC1 | 4.98 | –
O=C(CSc1nccn1C1CCCC1)Nc1cc(C(F)(F)F)ccc1Cl | 9.55 | –
